Results from PubChem BioAssay (NCATS).
Where “and” joins values, the source holds several entries; their conditions need not be identical. Identical values can stand only once. Records with an inconclusive call do not appear. Calls of active or inactive are those of the source. Unless noted, calls come from the whole dose curve; as a rule, active = well fitted curve in the direction sought with a large enough effect; inconclusive = small, poorly fitted or top-dose-only effect, or another doubt; inactive = no such curve, though single readings can be large; an effect the other way counts as inactive or inconclusive.

How the values were obtained:
[1] = biological target: Galactokinase (Homo sapiens) (UniProt P51570); test: qHTS Validation Assay for Inhibitors of Human Galactokinase (GALK) (AID 493189); note: 0% is about no effect
Chain of Galactokinase (Homo sapiens) (P51570 whole entry, looked up): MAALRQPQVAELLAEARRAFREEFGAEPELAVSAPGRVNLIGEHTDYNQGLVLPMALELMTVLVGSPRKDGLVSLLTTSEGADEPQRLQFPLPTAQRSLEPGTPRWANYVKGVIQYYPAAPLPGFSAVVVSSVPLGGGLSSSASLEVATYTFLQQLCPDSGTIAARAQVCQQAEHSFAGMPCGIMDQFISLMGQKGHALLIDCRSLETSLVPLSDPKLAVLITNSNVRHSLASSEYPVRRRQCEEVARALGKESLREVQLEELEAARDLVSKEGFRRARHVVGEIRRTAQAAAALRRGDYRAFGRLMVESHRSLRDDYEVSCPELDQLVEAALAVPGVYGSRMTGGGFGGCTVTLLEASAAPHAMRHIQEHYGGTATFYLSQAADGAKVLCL
Method in brief: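 Luminescence from leftover ATP (Kinase-Glo Plus, 10 min) served as read-out after a 1 h room-temperature reaction of 5 nM GALK, 100 uM galactose and 35 uM ATP at pH8.0.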

[2] = Validation screen for small molecules that induce DNA re-replication in SW480 colon adenocarcinoma cells (AID 504364); note: 0% is about no effect
Method in brief: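 Cells are treated 48 hr with test compound, stained 40 min with Hoechst at 37 C, and scanned for nuclear fluorescence; compounds inducing re-replication increase nuclei with elevated intensity.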

[3] = biological target: Peptidyl-prolyl cis-trans isomerase NIMA-interacting 1 (Homo sapiens) (UniProt Q13526); test: qHTS Validation Assay to Find Inhibitors of Pin1 (AID 504536; active = well fitted inhibition curve with a large enough effect in the polarisation, with a control signal flat, not every such curve was filed as active; the % refers to the polarisation;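 note: 0% = full Pin1 enzyme wells and -100% = no-enzyme wells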)
Chain of Peptidyl-prolyl cis-trans isomerase NIMA-interacting 1 (Homo sapiens) (Q13526 whole entry, looked up): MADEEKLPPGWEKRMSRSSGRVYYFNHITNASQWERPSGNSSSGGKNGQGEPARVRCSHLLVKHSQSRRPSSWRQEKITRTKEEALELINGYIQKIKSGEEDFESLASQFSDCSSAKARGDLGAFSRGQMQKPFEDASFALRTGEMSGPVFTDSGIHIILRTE
Method in brief: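 Fluorescence polarization competition: compounds (titration) displace HiFluor-488-labeled Pin1-1b peptide from Pin1 (0.3 uM final) in pH 7.5 HEPES buffer with DTT, 10 min at room temperature; %Activity normalized to no-enzyme wells, curves fitted.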

[4] = biological target: Phosphoglycerate kinase, glycosomal (Trypanosoma brucei brucei) (UniProt P07378); test: qHTS Validation Assay to Find Inhibitors of Phosphoglycerate Kinase (AID 504547);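 note: control wells lack PGK and mark full inhibition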
Chain of Phosphoglycerate kinase, glycosomal (Trypanosoma brucei brucei) (P07378 whole entry, looked up): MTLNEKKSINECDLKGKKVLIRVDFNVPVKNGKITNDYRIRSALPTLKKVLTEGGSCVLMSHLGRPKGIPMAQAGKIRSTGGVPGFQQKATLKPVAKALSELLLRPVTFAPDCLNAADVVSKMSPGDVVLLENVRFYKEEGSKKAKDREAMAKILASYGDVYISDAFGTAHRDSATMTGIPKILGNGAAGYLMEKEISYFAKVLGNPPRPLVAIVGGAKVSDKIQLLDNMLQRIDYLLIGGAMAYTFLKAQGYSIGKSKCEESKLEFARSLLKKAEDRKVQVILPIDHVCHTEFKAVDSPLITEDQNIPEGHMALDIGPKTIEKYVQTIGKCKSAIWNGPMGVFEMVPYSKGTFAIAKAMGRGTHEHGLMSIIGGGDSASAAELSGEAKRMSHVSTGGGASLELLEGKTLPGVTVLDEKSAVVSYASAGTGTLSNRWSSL
Method in brief: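 Substrate/PGK mix plus compound; reaction started with GAPDH (100nM final) to form 1,3-BPG; 60 min RT; Kinase-Glo Plus 10 min; luminescence. TEA 100mM pH 7.6, MgCl2 5mM, Tween-20 0.01%.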

[5] = biological target: phosphoglycerate mutase (Leishmania major) (UniProt Q4Q090); test: qHTS Validation Assay to Find Inhibitors of Phosphoglycerate Mutase (AID 504548); note: series mostly up to about 58 µM; % is set by controls: 0 for no effect and ±100 for the full control effect
Chain of phosphoglycerate mutase (Leishmania major) (Q4Q090 1-553): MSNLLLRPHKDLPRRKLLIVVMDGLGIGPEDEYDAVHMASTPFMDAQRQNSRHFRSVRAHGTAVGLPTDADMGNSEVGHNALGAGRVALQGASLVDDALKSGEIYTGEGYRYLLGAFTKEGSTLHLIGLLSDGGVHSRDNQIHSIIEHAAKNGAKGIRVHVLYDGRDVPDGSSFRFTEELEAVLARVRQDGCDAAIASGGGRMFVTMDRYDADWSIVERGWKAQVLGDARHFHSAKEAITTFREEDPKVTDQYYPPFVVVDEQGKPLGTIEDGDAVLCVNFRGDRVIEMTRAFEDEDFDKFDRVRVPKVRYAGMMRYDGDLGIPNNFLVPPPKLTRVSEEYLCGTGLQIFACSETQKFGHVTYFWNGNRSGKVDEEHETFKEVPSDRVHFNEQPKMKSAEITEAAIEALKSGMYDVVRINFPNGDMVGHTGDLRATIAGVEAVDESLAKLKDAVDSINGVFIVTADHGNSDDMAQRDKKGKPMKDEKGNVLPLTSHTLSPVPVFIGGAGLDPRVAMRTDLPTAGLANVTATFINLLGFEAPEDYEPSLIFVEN
Method in brief: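 Luminescent end-point read-out via Kinase-GloPlus after a 10-minute development. Reaction: 1.25nM Leishmania major PGAM with substrate and compound, 45 minutes at room temperature in TEA buffer (pH 7.6) with MgCl2 and Tween-20.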

[6] = qHTS for Inhibitors of ATXN expression: Validation of Cytotoxic Assay (AID 588349);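 note: cells exposed to compound for 72 hr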; note: potency is the fitted concentration of half-maximal effect
Method in brief: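 HEK293, compound dose series, 72 hr / 37 degrees C; viability via CellTiter Glo (intracellular ATP).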

[7] = qHTS for Inhibitors of ATXN expression: Validation (AID 588378); note: nearly all actives have a fitted effect of over 75% in size; note: potency is the fitted concentration of half-maximal effect
Method in brief: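 Cells: HEK293-ATXN2-FFLuc, phenol-red free DMEM, 2 h attachment. Compound pin-transfer, 24 h, 37 degrees C, 5% CO2. CellTiter-Fluor 30 min, Ex405/Em525; Bright-Glo 5 min, luminescence 2 s exposure.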

[8] = biological target: DNA dC->dU-editing enzyme APOBEC-3G (Homo sapiens) (UniProt Q9HC16); test: qHTS for inhibitors of Vif-A3G interactions: Validation (AID 588379); note: 0% is about no effect
Chain of DNA dC->dU-editing enzyme APOBEC-3G (Homo sapiens) (Q9HC16 whole entry, looked up): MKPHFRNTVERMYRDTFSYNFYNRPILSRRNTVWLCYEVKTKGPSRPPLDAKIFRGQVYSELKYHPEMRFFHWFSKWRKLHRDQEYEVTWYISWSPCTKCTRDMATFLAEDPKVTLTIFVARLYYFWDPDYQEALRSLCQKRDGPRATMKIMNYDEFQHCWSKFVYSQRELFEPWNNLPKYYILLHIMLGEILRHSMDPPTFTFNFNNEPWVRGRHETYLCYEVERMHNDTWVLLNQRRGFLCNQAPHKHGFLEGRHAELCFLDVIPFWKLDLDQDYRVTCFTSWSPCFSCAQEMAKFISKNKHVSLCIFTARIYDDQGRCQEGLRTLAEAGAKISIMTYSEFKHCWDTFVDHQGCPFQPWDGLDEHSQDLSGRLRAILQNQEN
Method in brief: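 HeLa cells stably expressing Vif and A3G-eYFP, 700 cells/well, incubated overnight at 37 deg C, then exposed to compound overnight at 37 deg C. Inhibition of Vif-mediated degradation read as increased yellow fluorescence (Ex 488/Em 500-530) by laser-scanning cytometry.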

[9] = biological target: Glucocorticoid receptor (Homo sapiens) (UniProt P04150); test: qHTS assay for small molecule agonists of glucocorticoid receptor signaling (AID 588532; active = well fitted curve in the direction sought with a large enough effect in the signal ratio, with a control signal flat; the % refers to the signal ratio;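 note: 100% = dexamethasone at 0.1 µM and 0% = DMSO only wells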); conditions: HeLa MMTV-bla, beta-lactamase ratio, agonist, 18 h; stronger effect = higher value; percent of dexamethasone control, DMSO zero
Chain of Glucocorticoid receptor (Homo sapiens) (P04150 whole entry, looked up): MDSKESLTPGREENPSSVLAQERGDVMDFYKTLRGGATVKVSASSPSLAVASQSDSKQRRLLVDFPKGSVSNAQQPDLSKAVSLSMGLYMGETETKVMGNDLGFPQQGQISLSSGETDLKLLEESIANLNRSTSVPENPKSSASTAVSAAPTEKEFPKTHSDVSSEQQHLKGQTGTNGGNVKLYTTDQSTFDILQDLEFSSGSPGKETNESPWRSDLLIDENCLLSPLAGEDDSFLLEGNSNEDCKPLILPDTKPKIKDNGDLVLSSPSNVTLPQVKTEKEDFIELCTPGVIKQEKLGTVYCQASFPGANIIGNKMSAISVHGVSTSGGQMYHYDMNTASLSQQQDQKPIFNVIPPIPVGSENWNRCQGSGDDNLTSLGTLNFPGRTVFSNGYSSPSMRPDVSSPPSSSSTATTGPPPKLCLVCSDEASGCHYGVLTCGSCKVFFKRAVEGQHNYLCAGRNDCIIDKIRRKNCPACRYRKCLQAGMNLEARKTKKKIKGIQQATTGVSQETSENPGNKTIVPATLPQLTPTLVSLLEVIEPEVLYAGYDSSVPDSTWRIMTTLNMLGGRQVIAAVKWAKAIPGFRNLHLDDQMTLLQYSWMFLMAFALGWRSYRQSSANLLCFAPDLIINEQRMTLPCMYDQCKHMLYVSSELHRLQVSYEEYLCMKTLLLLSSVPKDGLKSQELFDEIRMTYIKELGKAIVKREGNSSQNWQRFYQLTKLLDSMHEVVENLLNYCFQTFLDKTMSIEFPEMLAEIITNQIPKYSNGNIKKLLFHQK
Method in brief: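 Stimulation of a glucocorticoid response element-driven beta-lactamase gene was measured in HeLa cells. Responses were scaled between DMSO basal and 0.1 uM dexamethasone, then fitted for half-maximal stimulation.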

[10] = biological target: Peroxisome proliferator-activated receptor gamma (Homo sapiens) (UniProt P37231); test: qHTS assay for small molecule antagonists of peroxisome proliferator-activated receptor gamma signaling (AID 588537; active = well fitted inhibition curve with a large enough effect in the signal ratio, with a control signal flat, not every such curve was filed as active; the % refers to the signal ratio;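 note: reporter cells co-stimulated with 50 nM rosiglitazone agonist during compound treatment; % of control where 0% means no effect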)
Method in brief: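 PPAR-gamma-UAS-bla HEK293 cells (3000/well, 1% charcoal/dextran-stripped FBS) were preincubated 6-6.5 h at 37 C, given titrated compounds, then stimulated with 50 nM rosiglitazone for 16 h. Beta-lactamase activity was read with CCF4 dye; IC50 came from Hill fits.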

[11] = biological target: Ubiquitin carboxyl-terminal hydrolase 1 (Homo sapiens) (UniProt O94782); test: Inhibitors of USP1/UAF1: Pilot qHTS (AID 504865);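 note: rhodamine fluorescence freed from ubiquitin-rhodamine substrate followed over time; top concentration of the series differs between compounds; % is set by controls: 0 for no effect and ±100 for the full control effect; nearly all actives have a fitted effect of over 35% in size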
Chain of Ubiquitin carboxyl-terminal hydrolase 1 (Homo sapiens) (O94782 whole entry, looked up): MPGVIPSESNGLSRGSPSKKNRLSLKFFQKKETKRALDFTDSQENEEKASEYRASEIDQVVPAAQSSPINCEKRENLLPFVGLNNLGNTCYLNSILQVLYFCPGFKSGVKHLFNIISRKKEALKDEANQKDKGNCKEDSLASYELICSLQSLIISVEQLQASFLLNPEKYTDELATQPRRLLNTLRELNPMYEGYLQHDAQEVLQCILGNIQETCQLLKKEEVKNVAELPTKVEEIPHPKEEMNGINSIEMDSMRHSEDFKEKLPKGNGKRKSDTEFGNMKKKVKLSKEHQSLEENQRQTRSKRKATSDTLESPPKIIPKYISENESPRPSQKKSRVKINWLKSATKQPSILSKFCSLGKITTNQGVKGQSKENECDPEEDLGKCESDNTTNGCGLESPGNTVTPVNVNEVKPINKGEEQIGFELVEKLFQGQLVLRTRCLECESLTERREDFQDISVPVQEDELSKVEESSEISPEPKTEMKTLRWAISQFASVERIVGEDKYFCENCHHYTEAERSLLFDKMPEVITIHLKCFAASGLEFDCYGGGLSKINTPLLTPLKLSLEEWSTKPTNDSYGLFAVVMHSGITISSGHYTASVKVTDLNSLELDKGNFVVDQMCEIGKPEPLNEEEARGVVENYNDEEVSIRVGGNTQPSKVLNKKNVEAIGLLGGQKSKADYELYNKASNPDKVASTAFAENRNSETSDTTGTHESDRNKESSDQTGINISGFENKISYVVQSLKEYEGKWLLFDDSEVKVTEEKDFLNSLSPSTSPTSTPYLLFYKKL
Method in brief: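 1nM USP1/UAF1 + cpd, 15 min RT; start w/ Ub-Rho 150nM final; kinetic FL 480/540 nm, 6 reads q60 s. Buffer 50mM HEPES pH 7.8, 0.5mM EDTA, 1mM TCEP, 0.01% Tween-20, 0.1 mg/ml BSA.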

[12] = biological target: Estrogen receptor (Homo sapiens) (UniProt P03372); test: qHTS assay for small molecule antagonists of estrogen receptor alpha signaling (AID 588513; active = well fitted curve in the direction sought with a large enough effect in the signal ratio, with a control signal flat, not every such curve was filed as active; the % refers to the signal ratio; note: % is set by controls: 0 for no effect and ±100 for the full control effect)
Chain of Estrogen receptor (Homo sapiens) (P03372 whole entry, looked up): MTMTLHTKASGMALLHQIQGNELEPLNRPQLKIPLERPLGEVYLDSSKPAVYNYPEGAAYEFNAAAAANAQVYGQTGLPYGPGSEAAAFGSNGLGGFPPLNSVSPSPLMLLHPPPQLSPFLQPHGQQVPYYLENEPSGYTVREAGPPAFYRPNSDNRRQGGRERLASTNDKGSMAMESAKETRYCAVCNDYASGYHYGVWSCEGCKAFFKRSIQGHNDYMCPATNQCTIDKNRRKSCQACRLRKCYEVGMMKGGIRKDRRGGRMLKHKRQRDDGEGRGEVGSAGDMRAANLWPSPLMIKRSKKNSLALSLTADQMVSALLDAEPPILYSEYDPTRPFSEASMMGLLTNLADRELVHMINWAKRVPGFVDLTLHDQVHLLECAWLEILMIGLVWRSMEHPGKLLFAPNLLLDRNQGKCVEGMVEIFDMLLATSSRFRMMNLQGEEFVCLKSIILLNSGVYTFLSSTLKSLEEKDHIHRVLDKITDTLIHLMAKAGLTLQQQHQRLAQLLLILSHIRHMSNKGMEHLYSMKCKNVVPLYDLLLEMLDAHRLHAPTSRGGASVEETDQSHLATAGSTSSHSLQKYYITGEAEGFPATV
Method in brief: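 Beta-lactamase reporter, antagonist mode, HEK 293 GripTite cells; 0.5nM E2 stimulus, 18 h, 37 C; CCF4 dye 2 h RT; fluorescence. IC50 and efficacy from Hill fits, normalized to E2 and DMSO.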

[13] = biological target: Estrogen receptor (Homo sapiens) (UniProt P03372); test: qHTS assay for small molecule agonists of estrogen receptor alpha signaling (AID 588514; calls by dose curve;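 note: 0% = vehicle only and 100% = reference agonist; nearly all actives have a fitted effect of over 70% in size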)
Method in brief: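 Reporter-gene assay. […] controls beta-lactamase in HEK 293 GripTite cells; after 18 hrs with compound, CCF4 substrate is added for 2 hrs and fluorescence is read.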

[14] = qHTS assay for small molecule antagonists of peroxisome proliferator-activated receptor delta signaling (AID 588535; active = well fitted inhibition curve with a large enough effect in the signal ratio, with a control signal flat, not every such curve was filed as active; the % refers to the signal ratio;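 for max response: cells co-treated with a PPAR-delta agonist as stimulator during compound exposure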); conditions: HEK293T PPARd-UAS-bla, beta-lactamase FRET ratio, 18 h; 460 nm channel
Method in brief: (§1)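 GeneBLAzer PPAR-delta-UAS-bla HEK293T cells in medium with 2% charcoal/dextran FBS were preincubated 5 hrs at 37 C, then given compounds, incubated 18 hrs at 37 C, and read by CCF4 beta-lactamase fluorescence; IC50 from Hill fits.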

[15] = biological target: Peroxisome proliferator-activated receptor delta (Homo sapiens) (UniProt Q03181); test: as above
Chain of Peroxisome proliferator-activated receptor delta (Homo sapiens) (Q03181 whole entry, looked up): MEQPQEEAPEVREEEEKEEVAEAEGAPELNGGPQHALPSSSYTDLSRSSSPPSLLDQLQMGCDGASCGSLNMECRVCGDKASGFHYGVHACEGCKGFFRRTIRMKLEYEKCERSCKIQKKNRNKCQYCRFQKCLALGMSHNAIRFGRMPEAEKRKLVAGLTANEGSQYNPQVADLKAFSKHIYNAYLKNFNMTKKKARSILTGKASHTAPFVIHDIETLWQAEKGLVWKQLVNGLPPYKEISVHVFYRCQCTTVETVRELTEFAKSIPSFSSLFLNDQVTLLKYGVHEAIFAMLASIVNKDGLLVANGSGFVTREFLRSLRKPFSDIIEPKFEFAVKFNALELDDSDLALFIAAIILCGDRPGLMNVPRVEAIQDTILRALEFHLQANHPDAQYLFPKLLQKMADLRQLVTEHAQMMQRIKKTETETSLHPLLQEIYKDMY
Method in brief: as §1

[16] = biological target: Peroxisome proliferator-activated receptor gamma (Homo sapiens) (UniProt P37231); test: qHTS assay for small molecule agonists of peroxisome proliferator-activated receptor gamma signaling (AID 588536; active = well fitted curve in the direction sought with a large enough effect in the signal ratio, with a control signal flat, not every such curve was filed as active; the % refers to the signal ratio;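 note: 0% = DMSO basal wells and 100% = rosiglitazone at 2 µM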)
Method in brief: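 Test agents, titrated, stimulated HEK293 UAS-bla cells overnight (16 h, 37 C). Substrate CCF4 was then added for two hours at room temperature before fluorescence reading.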

[17] = biological target: Vitamin D3 receptor (Homo sapiens) (UniProt P11473); test: qHTS assay for small molecule antagonists of vitamin D receptor signaling (AID 588541; calls by dose curve;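 note: receptor activated by calcitriol during compound treatment; series mostly up to about 77 µM; % is set by controls: 0 for no effect and ±100 for the full control effect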)
Chain of Vitamin D3 receptor (Homo sapiens) (P11473 whole entry, looked up): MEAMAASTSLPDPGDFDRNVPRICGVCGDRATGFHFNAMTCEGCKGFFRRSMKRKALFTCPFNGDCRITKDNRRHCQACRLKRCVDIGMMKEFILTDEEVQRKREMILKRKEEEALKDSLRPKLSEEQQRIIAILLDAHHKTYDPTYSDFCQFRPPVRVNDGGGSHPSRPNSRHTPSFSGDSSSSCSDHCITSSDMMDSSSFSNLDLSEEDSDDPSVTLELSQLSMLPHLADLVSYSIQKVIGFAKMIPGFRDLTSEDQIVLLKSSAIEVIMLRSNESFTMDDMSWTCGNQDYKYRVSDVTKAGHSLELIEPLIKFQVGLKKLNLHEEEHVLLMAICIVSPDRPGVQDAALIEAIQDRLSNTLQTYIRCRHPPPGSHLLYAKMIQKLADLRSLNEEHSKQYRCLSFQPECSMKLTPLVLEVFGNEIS
Method in brief: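 VDR-UAS-bla HEK293T cells (2000/well, 2% charcoal-stripped FBS) were treated with titrated compounds plus 1-alpha,25-dihydroxyvitamin D3 (50 nM or 3 nM final) for 16 h at 37 C. CCF4 beta-lactamase fluorescence was read; Hill fits gave IC50.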

[18] = biological target: Androgen receptor (Homo sapiens) (UniProt P10275); test: qHTS assay for small molecule antagonists of androgen receptor signaling (AID 588516; active = well fitted curve in the direction sought with a large enough effect in the signal ratio, with a control signal flat, not every such curve was filed as active; the % refers to the signal ratio; note: % is set by controls: 0 for no effect and ±100 for the full control effect)
Method in brief: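 HEK293 AR-UAS-bla cells, 10% dialyzed FBS medium; cpd titration + R1881 10 nM final, 16 h 37 C; CCF4 2 h RT; FRET ratio; IC50/efficacy via Hill fit.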

[19] = biological target: Bile acid receptor (Homo sapiens) (UniProt Q96RI1); test: qHTS assay for small molecule antagonists of farnesoid X receptor signaling (AID 588526; calls by dose curve; note: % is set by controls: 0 for no effect and ±100 for the full control effect)
Method in brief: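 Concentration-response titrations were fitted to the Hill equation for half-maximal inhibition and maximal response, with data normalised to 50 uM chenodeoxycholic acid and DMSO control wells. Cells: FXR-UAS-bla HEK293T, dialyzed FBS.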

CC/C(=C(\c1ccccc1)c1ccc(OCCN(C)C)cc1)c1ccccc1
active: Potency [6] 25.1 µM | Potency [7] 22.4 µM
inactive: outcome [1] | outcome [2] | outcome [3] | outcome [4] | outcome [5] | outcome [8] | activation [9] 5.77% and -2.85% | Potency [10]

CCCNC(=O)NS(=O)(=O)c1ccc(Cl)cc1
inactive: outcome [1] | outcome [2] | outcome [3] | outcome [4] | outcome [5] | Potency [11] | Potency [6] | Potency [7] | Potency [12] | outcome [13] | activation [9] 0.922% and 6.93% | outcome [15] | outcome [16] | Potency [10] | outcome [17]
8.72%: max response [14]

CC(=O)CCCCn1c(=O)c2c(ncn2C)n(C)c1=O
inactive: outcome [1] | outcome [2] | outcome [3] | outcome [4] | outcome [5] | Potency [11] | Potency [6] | Potency [7]

C[N+](C)(C)CCCCCC[N+](C)(C)C
inactive: outcome [1] | outcome [2] | outcome [3] | outcome [4] | outcome [5] | Potency [11] | Potency [6] | Potency [7]

CCN(CC)CCNC(=O)c1ccc(N)cc1
inactive: outcome [1] | outcome [2] | outcome [4] | outcome [5] | Potency [6] | Potency [7]

CC(C)NCC(O)COc1cccc2[nH]ccc12 (configuration not stated)
inactive: outcome [1] | outcome [2] | outcome [3] | outcome [4] | outcome [5] | Potency [11] | Potency [6] | Potency [7]

COC(=O)[C@@H]1[C@H]2C[C@H]3c4[nH]c5ccccc5c4CCN3C[C@@H]2CC[C@@H]1O
inactive: outcome [1] | outcome [2] | outcome [3] | outcome [4] | outcome [5] | Potency [11] | Potency [6]

O=c1c(-c2ccc(O)cc2)coc2cc(O)ccc12
inactive: outcome [1] | outcome [2] | outcome [3] | outcome [4] | outcome [5] | Potency [11] | Potency [6] | Potency [7] | outcome [8] | outcome [18] | outcome [19] | activation [9] -8.98% and -6.42% | outcome [15] | outcome [16] | Potency [10]
40.9% and 70.8%: max response [14]

CC(=O)N[C@@H](CS)C(=O)O
inactive: outcome [1] | outcome [2] | outcome [3] | outcome [4] | outcome [5] | Potency [11] | Potency [6] | Potency [7] | outcome [19] | outcome [15] | outcome [16] | outcome [17]
-4.28%: max response [14]
